# Among all 310,000 compounds or so, about 14,000 (4.5%) showed an effect of 50% or more. Effects have a minus sign here. Shown is part of a subset that was picked to be rich in strong results.
# Target: human ether-à-go-go-related gene (hERG) potassium channel (human, UniProt Q12809)
# Test: primary screen, population patch clamp on CHO cells stably expressing hERG; higher = less effect of the substance
# 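Also: peak tail current of the secondary pulse compared with the same well before compound.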
# Sequence of human ether-à-go-go-related gene (hERG) potassium channel (Q12809 whole entry, looked up): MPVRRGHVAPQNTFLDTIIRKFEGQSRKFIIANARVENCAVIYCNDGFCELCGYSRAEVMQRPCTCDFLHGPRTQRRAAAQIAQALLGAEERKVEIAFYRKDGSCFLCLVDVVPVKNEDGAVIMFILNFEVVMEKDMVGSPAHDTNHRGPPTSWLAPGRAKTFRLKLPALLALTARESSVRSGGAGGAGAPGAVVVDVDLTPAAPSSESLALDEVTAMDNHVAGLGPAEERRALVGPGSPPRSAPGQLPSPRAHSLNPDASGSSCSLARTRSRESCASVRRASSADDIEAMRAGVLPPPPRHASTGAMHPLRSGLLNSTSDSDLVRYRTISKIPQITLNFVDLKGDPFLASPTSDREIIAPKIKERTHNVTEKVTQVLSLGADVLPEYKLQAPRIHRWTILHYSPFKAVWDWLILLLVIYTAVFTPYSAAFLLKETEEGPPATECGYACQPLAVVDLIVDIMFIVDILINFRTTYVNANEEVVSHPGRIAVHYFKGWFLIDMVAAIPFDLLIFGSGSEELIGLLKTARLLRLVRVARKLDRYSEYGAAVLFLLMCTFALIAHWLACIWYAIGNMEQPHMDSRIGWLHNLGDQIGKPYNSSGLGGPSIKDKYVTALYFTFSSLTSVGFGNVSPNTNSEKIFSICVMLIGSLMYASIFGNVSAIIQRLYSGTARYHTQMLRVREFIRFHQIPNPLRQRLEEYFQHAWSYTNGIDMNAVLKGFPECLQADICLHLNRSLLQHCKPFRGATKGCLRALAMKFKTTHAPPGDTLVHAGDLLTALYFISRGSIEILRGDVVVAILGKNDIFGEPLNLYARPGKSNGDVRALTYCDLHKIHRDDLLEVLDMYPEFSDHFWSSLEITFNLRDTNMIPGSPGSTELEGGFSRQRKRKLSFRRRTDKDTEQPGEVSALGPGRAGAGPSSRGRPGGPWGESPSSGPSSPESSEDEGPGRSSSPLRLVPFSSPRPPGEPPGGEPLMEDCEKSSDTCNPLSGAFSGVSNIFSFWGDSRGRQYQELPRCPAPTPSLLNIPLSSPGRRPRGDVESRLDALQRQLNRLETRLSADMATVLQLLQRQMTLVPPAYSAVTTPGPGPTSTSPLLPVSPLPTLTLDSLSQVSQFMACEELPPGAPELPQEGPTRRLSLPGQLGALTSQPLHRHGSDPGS
row,SMILES,"hERG current change (%, negative = inhibition) at 10uM [%]"
1,CC1CCN(C(=S)Nc2ccc(F)cc2)CC1,3.1
2,O=C(NCC1OCCc2ccccc21)c1ccc(NC(=O)c2cccc(Br)c2)cc1 (stereo not drawn),2.42
3,O.O=C([O-])c1ccn2c(C(=O)c3ccccc3)c(-c3ccccc3)cc2c1,12.8
4,OCCN1CCN(Cc2cc(Cl)c3cccnc3c2O)CC1,16.6
5,CCOc1ccc2nc(N3CCC(C(=O)N4CCN(c5ncccn5)CC4)CC3)sc2c1,-13.4
6,O=C(NCc1cccs1)C1CCN(S(=O)(=O)c2cccc([N+](=O)[O-])c2)CC1,-15.7
7,O=C(NCCSc1ccccc1)c1ccc(CN2CCOCC2)cc1,-10.3
8,CCCCNC(=O)c1cn(C)c2ccc(S(=O)(=O)N3CC(C)CC(C)C3)cc2c1=O (stereo not drawn),1.55
9,CCOc1ccc2nc(N(CCCN(C)C)C(=O)c3ccc(S(=O)(=O)N4CCc5ccccc5C4)cc3)sc2c1.Cl,-1.08
10,Cc1ccc(C(c2sc3nc(C)nn3c2O)N2CC(C)OC(C)C2)cc1 (stereo not drawn),13.3
11,COc1cc(OC)cc(C(=O)Nc2ccc(S(=O)(=O)Nc3ncccn3)cc2)c1,12.8
12,Cc1cc2cc(CCNC(=O)C(C)C)c(=O)[nH]c2cc1C,2.03
13,O=[N+]([O-])c1cccc(S(=O)(=O)Nc2ccc(S(=O)(=O)NCC3CCCO3)cc2)c1 (stereo not drawn),-0.96
14,COc1ccc([C@H]2CC(=O)C=C(c3cccc(CO)c3)C2)cc1,-59.3
15,O=C(NCC1CCCO1)c1ccc(Cn2c(=S)[nH]c3ccccc3c2=O)cc1 (stereo not drawn),18.2
16,CCOc1ccc2oc(=O)cc(CN3CCN(C(=O)c4ccco4)CC3)c2c1,-69.4
17,Cc1ccc(/C=C/C2=NN(Cc3ccccc3Cl)C(=O)CC2)cc1,-4.44
18,CC(C(=O)OCC(=O)c1cccc([N+](=O)[O-])c1)N1C(=O)C2C3CCC(C3)C2C1=O (stereo not drawn),2.55
19,Cc1n[nH]c(C)c1Sc1ccccc1N=Cc1cc(Cl)cc([N+](=O)[O-])c1O,-10.9
20,O=C(NN=C1CCCCCCCCCCC1)c1cccnc1,19.8
21,CCC(C)c1ccc(NC(=O)COc2c(F)c(F)c(C(F)(F)F)c(F)c2F)cc1 (stereo not drawn),-57.4

row,SMILES,"hERG current change (%, negative = inhibition) at 10uM [%]"
1,O=C(c1ccc(F)cc1Cl)N1CCN(CCc2ccccc2)CC1,-44
2,O=C(NNC(=O)c1ccc(Cl)c([N+](=O)[O-])c1)c1ccncc1,13.2
3,OCCc1ccc(-c2ccc(Cl)cc2)o1,7.65
4,Cc1c(CCOC(=O)c2cccc([N+](=O)[O-])c2)sc[n+]1CC(=O)c1ccccc1.[Br-],-51.1
5,COc1ccc(CN(C)C(=O)C23CC4CC(CC(C4)C2)C3)c(OC)c1,-25
6,Cc1ccc(-n2ncc(C(=O)Nc3cc(Cl)ccc3Cl)c2C2CCNCC2)cc1.Cl,-62
7,CCC(C)N1C(=O)C2C(C(=O)Nc3cccc(OC)c3)C3C=CC2(O3)C1C(=O)NC1CCCCC1C (stereo not drawn),-6.83
8,CCn1c(SCC(=O)Nc2cccc(C)n2)nnc1-c1ccco1,-50.9
9,COc1ccc(Nc2nc(N3CCCCC3)nc(N3CCCCC3)n2)c(OC)c1,15.2
10,CCN1C(=O)C(CC(=O)Nc2ccc(OC)cc2)N(CCc2ccc(OC)cc2)C1=S (stereo not drawn),-1.17
11,COc1ccc(-n2nc3c(c2NC(=O)c2cc(Br)ccc2Cl)CS(=O)C3)cc1 (stereo not drawn),-43.4
12,CCCC(=O)Nc1cc(C(=O)O)ccc1S(=O)(=O)c1ccc(C)cc1,11.6
13,COc1cccc(-c2ccc(NC(=O)C3CCCN(Cc4cc(C)[nH]n4)C3)cc2)c1 (stereo not drawn),-36.5
14,Cc1ccnc(NC(=O)c2ccc(Cl)c(NC(=O)C(C)Oc3ccccc3)c2)c1 (stereo not drawn),1.41
15,CN(c1cccc(NC(=O)c2cccc([N+](=O)[O-])c2)c1)S(C)(=O)=O,13.1
16,O=C(Cc1cc(=O)[nH][nH]1)N/N=C/C=C/c1ccccc1,8.93
17,O=C(Cc1noc2ccccc12)Nc1ccccn1,6.57
18,O=C1CCCC(O)=C1N=Nc1c(Cl)cc(Cl)cc1Cl,7.14
19,Cc1ccc(CSc2sc(C(=O)c3ccccc3)c(N)c2C#N)cc1,6.41
20,CCOc1ccccc1N1CCN(CC(O)COc2ccc3c(C)cc(=O)oc3c2)CC1 (stereo not drawn),-53.1
21,O=c1[nH]c2ccccc2n1C1CCN(CCCC(c2ccc(F)cc2)c2ccc(F)cc2)CC1,-77.6

row,SMILES,"hERG current change (%, negative = inhibition) at 10uM [%]"
1,CCCOc1ccc(C(O)(CCN2CCCCC2)c2ccccc2OC)cc1.Cl (stereo not drawn),-29.9
2,COc1ccc(C)cc1NC(=O)c1ccc(NC(=O)CC2SC(N3CCCC3)=NC2=O)cc1 (stereo not drawn),18.2
3,CCOc1ccc(N(CC(=O)Nc2cccnc2)S(=O)(=O)c2ccc(C)cc2)cc1,-5.5
4,Cc1cccc(NC(=O)COC(=O)CCCC2=NS(=O)(=O)c3ccccc3N2)c1,10.7
5,Cc1cccc(COCC(Cc2ccccc2)N2CCN(C(=O)c3cccc(Cl)c3)CCC2=O)c1 (stereo not drawn),-15.1
6,COc1ccc(CC(=O)Nc2sc3c(c2C(N)=O)CCCC3)cc1,-1.39
7,CCOc1ccccc1CNCC1CCCO1.Cl (stereo not drawn),11.5
8,CCCc1ccc2oc(C(=O)N(C)CCn3ccnc3C)c(C)c2c1,-61.4
9,Cc1nc2ncnn2c(N2CCN(C(c3ccccc3)c3ccccc3)CC2)c1C,-47.7
10,OC(COc1ccc(F)cc1Cl)CN1CCC(Cc2ccccc2)CC1 (stereo not drawn),-84.6
11,CC1CCC(NC(=O)CCS(=O)(=O)c2ccc3c(c2)CC(C)N3C(=O)C2CC2)CC1 (stereo not drawn),7.85
12,COc1cccc(CN2CCC(C(=O)N3CCN(c4ccccc4F)CC3)CC2)c1,-53
13,c1ccc(-c2[nH]ncc2-c2nc3ccccc3[nH]2)cc1,-11
14,COc1ccc(S(=O)(=O)N/N=C/c2ccc(OCCN3CCOCC3)c(OC)c2)cc1,1.42
15,CSCC[C@H](NC(=O)NCc1cccs1)C(=O)O,-10.4
16,CCOc1cc(CNCCc2cccc(F)c2)ccc1OC.O=C(O)C(=O)O,-43.8
17,Cl.Oc1ccc(CC2CC3CCN2CC3)cc1O (stereo not drawn),12.7
18,CC(=O)CSc1nnc(-c2ccco2)n1-c1ccccc1,-11.7
19,COc1cc(NC(=O)COc2cccc3c2OC(C)(C)C3)cc(OC)c1OC,-6.09
20,O=C(COc1ccccc1)N1CCN=C1c1ccccc1,-77.5
21,OCCC1CN(Cc2cccc(F)c2F)CCN1CCc1ccccc1 (stereo not drawn),-55.3

row,SMILES,"hERG current change (%, negative = inhibition) at 10uM [%]"
1,COc1cc(CNCCc2c[nH]c3ccccc23)ccc1OCc1ccccc1F.Cl,-52
2,Cc1cc(C)cc(C(=O)N2CCC(CCC(=O)NC3CC3)CC2)c1,-2.09
3,O=C(O)c1ccccc1Sc1ncnc2sccc12,9.7
4,O=C(NCCNc1ccnc2cc(Cl)ccc12)c1ccccc1F,-66.4
5,Cc1ccc2cc3c(NS(=O)(=O)c4cccc5nonc45)nn(CC(C)C)c3nc2c1,9.9
6,OCCC1CN(Cc2cccc3nccnc23)CCN1C1CCCC1 (stereo not drawn),-4.4
7,COc1ccccc1N1CCN(CCCC(=O)c2ccc(F)cc2)CC1,-71.7
8,CSCC(=O)NC1CCCN(C2Cc3ccccc3C2)C1 (stereo not drawn),-5.38
9,N#Cc1c(N)c(C(=O)c2ccccc2)n2ccccc12,10.7
10,COc1cc(CN2CCCCC2)ccc1OCc1ccccc1.O=C(O)C(=O)O,-35.1
11,COc1ccc(C(=O)Nc2ccc(N3CCN(C)CC3)cc2)cc1[N+](=O)[O-],-38.5
12,Cc1cc(NCCCN(C)C)n2c(nc3ccccc32)c1C#N,-1.49
13,COc1ccc(OC)c(NC(=O)CSc2nnc(-c3ccco3)o2)c1,-15.7
14,Fc1ccc(NCc2nnc(SCc3nnc(-c4ccccc4)o3)n2Cc2ccccc2)cc1,-46
15,CCn1cc(/C=N\NC(=O)Cc2ccc(Cl)cc2)cn1,-12
16,CC(=O)N1CCc2cc(S(=O)(=O)NC(C(=O)Nc3nc(C)cs3)C(C)C)ccc21 (stereo not drawn),8.38
17,CN(C)/C=N/c1[nH]ncc1C#N,16
18,O=C(Nc1ccccc1)NC1CCN(Cc2c(F)cccc2Cl)CC1,7.91

# Source: PMC4336329 (PLoS ONE, 2015)
